The list is not random: actives were taken first. Their share in the collection is about 19%.
ELG1 DNA repair – blocks ELG1-dependent DNA repair in HEK293T cells; hit rate 2.3% among 330,000; Potency, µM (titrated, usually from 46.1 µM), without a hit: top-dose activity change, negative = inhibition, actives largely listed as inhibitors; HEK293T ELG1-luciferase reporter, luminescence, 16 h; DNA damage induced by 5-fluorouridine; AID 504467; note: potency is the fitted concentration of half-maximal effect; nearly all actives have a fitted effect of over 55% in size
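HEK293T cells expressing luciferase-tagged ELG1 (2,000/well) received 5-Fluorouridine plus compound or DMSO for 16 hr at 37 °C. Luciferase was read by ONE-Glo luminescence after 30 min at room temperature.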
TDP1 cell noCPT – qHTS for Inhibitors of human tyrosyl-DNA phosphodiesterase 1 (TDP1): qHTS in cells in absence of CPT. hit rate 15% among 420,000. AID 686978, 2013. Potency, µM (highest dose often 46.2 µM), inactives show at the highest dose activity change, negative = growth inhibition, actives largely listed as inhibitors. DT40 Tdp1-/- hTDP1 cells, no CPT, ATP luminescence, 48 h; note: potency is the fitted concentration of half-maximal effect; nearly all actives have a fitted effect of over 55% in size
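No-CPT arm: Tdp1-/-;hTDP1 DT40 cells (400/well) plus compounds, incubated ≥48 hr at 37 °C. Readout CellTiter-Glo luminescence.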
TDP1 inh – TDP1 (human) enzyme inhibition; Q9NUW8; recombinant TDP1, AlphaScreen DNA substrate cleavage; Potency, µM (series often up to 130 µM), inactives show top-dose activity change, negative = inhibition, most hits filed as inhibitors; hit rate 0.28% among 350,000; AID 485290; note: potency is the fitted concentration of half-maximal effect; nearly all actives have a fitted effect of over 40% in size
Target sequence (Q9NUW8 whole entry, looked up): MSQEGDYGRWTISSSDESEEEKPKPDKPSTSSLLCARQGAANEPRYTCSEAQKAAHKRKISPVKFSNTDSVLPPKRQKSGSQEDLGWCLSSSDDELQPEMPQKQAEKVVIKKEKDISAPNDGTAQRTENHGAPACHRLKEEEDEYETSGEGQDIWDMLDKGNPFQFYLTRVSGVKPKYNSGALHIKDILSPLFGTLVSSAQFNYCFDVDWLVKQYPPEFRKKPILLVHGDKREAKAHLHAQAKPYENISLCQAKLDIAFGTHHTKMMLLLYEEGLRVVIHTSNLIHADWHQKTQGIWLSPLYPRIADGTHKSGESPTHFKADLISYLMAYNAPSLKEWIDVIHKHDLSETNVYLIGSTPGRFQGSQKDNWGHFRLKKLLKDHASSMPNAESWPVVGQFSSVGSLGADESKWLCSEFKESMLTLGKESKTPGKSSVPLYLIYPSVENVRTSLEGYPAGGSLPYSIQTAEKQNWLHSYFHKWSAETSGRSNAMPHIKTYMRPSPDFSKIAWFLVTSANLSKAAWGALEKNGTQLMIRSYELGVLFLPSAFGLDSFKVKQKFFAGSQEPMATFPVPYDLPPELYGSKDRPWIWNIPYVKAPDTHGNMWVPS
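AlphaScreen read-out: signal falls as enzyme removes the 3' tyrosine-FITC from a 5'-biotinylated DNA oligo (15 nM, 5 min, RT). Enzyme was E. coli-made recombinant Tdp1 at 1 nM, exposed to compound for 15 min beforehand; beads 10 ug/ml, 10 min.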
DT40 TDP1 CPT – growth inhibition of DT40 Tdp1-/-;hTDP1 cells with camptothecin (screen for TDP1 inhibitors); chicken DT40 Tdp1-/-;hTDP1 cells + 20 nM CPT, ATP luminescence, 48 h; Potency, µM (titrated, usually from 46.2 µM), for inactives: top-dose activity change, negative = growth inhibition, most hits filed as inhibitors; hit rate 12% among 420,000; note: potency is the fitted concentration of half-maximal effect; nearly all actives have a fitted effect of over 55% in size
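Chicken DT40 Tdp1-/- cells complemented with human TDP1, 400 cells/well, exposed to compounds plus 20 nM camptothecin for at least 48 h at 37 C; viability read as ATP content by CellTiter-Glo luminescence.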
IL1B secr inh – blocks inflammasome-driven IL-1 beta release | THP-1 LPS/ATP IL-1B secretion, AlphaLISA, 16 h; stronger effect = lower value | activity change, % at 57.5 µM | hit rate 4.7% among 360,000; in the data active = activity change below about -50%; inconclusive = mostly about -30% to -49%
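THP-1 cells pretreated 1 hr with compounds (up to 57.5 uM final), then stimulated with LPS (250 ng/mL final) plus ATP (1.25 mM final); secreted IL-1B measured by AlphaLISA after 16 hr, decreased signal indicating inhibition.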
Giardia killer – Giardia lamblia killing. hit rate 0.15% among 340,000. Giardia lamblia trophozoite viability. activity change, % at 7.66 µM, hits read low. AID 540267; in the data active = activity change below about -80%; inconclusive = between about -30% and that limit;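 note: parasites exposed to compound for two days anaerobically before the ATP read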
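Each well holds 100 Giardia trophozoites and compound. After two days (48 hrs) at 37 deg C in anaerobic conditions, ATP is quantified by luminescence.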
Active calls of the source: *; ? = inconclusive; · = no result given; [ ] = dose if it differs, or a comment. Unless noted, calls come from the whole dose curve; as a rule, active = well fitted curve in the direction sought with a large enough effect; inconclusive = small, poorly fitted or top-dose-only effect, or another doubt; inactive = no such curve, though single readings can be large; an effect the other way counts as inactive or inconclusive. % is set by controls: 0 for no effect and ±100 for the full control effect.

SMILES	ELG1 DNA repair	TDP1 cell noCPT	TDP1 inh	DT40 TDP1 CPT	IL1B secr inh	Giardia killer
CCOc1ccc2c(c1)C(C)=CC(C)(C)N2C(=O)Nc1ccccc1	19%	26µM*	8%	5.8µM*	-8	23
Cc1sc2ncnc(N3CCC(C(=O)N(C)CC(=O)Nc4ccccc4Cl)CC3)c2c1C	7.3µM*	23µM*	5%	16µM*	0	13
Cc1cc(S(=O)(=O)Nc2ccc3ccccc3c2)c(C)s1	-13%	11µM*	0%	10µM*	28	4
Cc1c(CCC(=O)NC2CC2)c(=O)oc2c(C)c(O)ccc12	-4%	-16%	·	8%	?	5
CC(=O)c1ccc(OCC(O)COc2ccc(C(C)=O)cc2)cc1	-5%	-26%	6%	-23%	10	-6
CCc1ccc(OCC(=O)N(Cc2ccc(C(C)C)cc2)C2CCS(=O)(=O)C2)cc1 (stereo unspecified)	·	?	2%	16µM*	·	·
COc1ccc(-c2cc(-c3c(O)c(OC)c4occc4c3OC)[nH]n2)cc1OC	26µM*	21µM*	8%	?	-63*	14
Cc1ccc(N2C(=O)Nc3ccc(Br)cc3C2(O)C(=O)NCCN(C)C)cc1C (stereo unspecified)	-17%	2%	·	10%	16	2
CCOc1ccc(Br)cc1C(=O)N/N=C/c1ccccn1	12µM*	?	·	?	31	9
CC(C)Oc1ccc(CNC(=O)C2CCN(c3nc4ccccc4nc3C(F)(F)F)CC2)cc1	·	5.8µM*	0%	4.1µM*	·	·
c1cnc2c(OCc3nc4ccccc4[nH]3)cccc2c1	?	-8%	7%	-15%	-6	-3
Fc1cccc(NC(=S)NCCc2ccccc2)c1	18%	21µM*	-8%	?	-10	7
C=C(C)C1CCC(C)=C1COC(=O)Nc1ccccc1 (stereo unspecified)	-4%	?	·	?	-62*	-25
CC(=O)Nc1ccc(S(=O)(=O)NCCc2cn3ccsc3n2)cc1	·	-8%	3%	12%	·	·
O=C(CSc1nnc2ccc(-c3cccnc3)nn12)Nc1ccccc1	9%	6%	·	11%	14	-5
COc1ccc(CCNc2ncnc3c2c(C)c(C)n3CCO)cc1OC	23µM*	8.2µM*	·	21µM*	-1	-10
Cc1ccccc1OCCCC(=O)Nc1nncs1	1%	-22%	9%	-2%	-10	-5
c1ccc(Cc2nnc(SCc3nc(-c4cccs4)no3)n2-c2ccccc2)cc1	·	?	4%	?	·	·
COc1ccc2nc(SCC(=O)C(C)(C)C)[nH]c2c1	?	-4%	·	1%	-9	-2
COc1ccccc1-c1cc(C(=O)Nc2cccnc2Cl)no1	2%	-16%	-6%	8%	-17	4
COc1ccc(CNC2CCCc3ccccc32)cc1OC (stereo unspecified)	-26%	18µM*	-5%	?	-8	18
Cn1c(SCC(=O)c2ccc(F)cc2)nnc1-c1ccccc1Br	·	·	3%	·	·	·
O=C(NNC(=O)c1ccccc1O)c1cc2ccccc2o1	?	23µM*	·	?	99	-14
COc1cccc(/C=C/C(=O)c2cccc([N+](=O)[O-])c2)c1	?	?	4%	?	-4	-11
c1ccc(-n2ncc3c(NC4CCCCCC4)ncnc32)cc1	?	?	·	?	-53*	?
C=CCC1(O)CCOc2ccccc21 (stereo unspecified)	·	·	7%	·	·	·

Screens deposited in PubChem BioAssay by National Center for Advancing Translational Sciences (NCATS).
